Source: PubChem BioAssay
PAFAH1B3 FP inh = PAFAH1B3 (human) inhibition. recombinant PAFAH1B3, FP-rhodamine probe, fluorescence polarization. Q15102. inhibition, % at 3.39 µM. 340,000 tested, 0.28% active. AID 492972;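 active means inhibition above the screen-wide average of all tested compounds plus 3 SD, cut at about 25% in these data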;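 further: 0% = enzyme with DMSO only and 100% = wells lacking PAFAH1B3 protein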
Target sequence (Q15102 whole entry, looked up): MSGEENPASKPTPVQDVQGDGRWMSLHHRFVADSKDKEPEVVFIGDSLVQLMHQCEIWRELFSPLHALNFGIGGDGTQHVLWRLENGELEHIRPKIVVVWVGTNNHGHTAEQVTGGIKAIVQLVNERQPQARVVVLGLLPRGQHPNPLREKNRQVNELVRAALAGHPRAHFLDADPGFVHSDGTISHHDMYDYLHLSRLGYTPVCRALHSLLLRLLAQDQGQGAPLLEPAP
PAFAH2 FP inh = PAFAH2 (human) inhibition; Q99487; recombinant PAFAH2, FP-rhodamine activity probe, fluorescence polarization; inhibition, % at 3.39 µM; 340,000 tested, 0.99% active;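 active means inhibition above the mean over all tested compounds plus 3 SD, cut at about 30% in these data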;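 further: inhibitors block probe labeling of enzyme so polarization drops; 0% = enzyme with DMSO and 100% = wells lacking PAFAH2 protein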
Fam108B counter = Fam108B inhibition, counter-screen for RBBP9 inhibitors; recombinant Fam108B, FP-Rh probe fluorescence polarization; inhibition, % at 9.51 µM; 300,000 tested, 0.33% active;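 active means inhibition above the screen mean inhibition plus 3 SD, computed separately per campaign, cut at about 18% in these data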;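 further: inhibitors lower polarization as less probe binds the enzyme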
pPAFAH FP inh = inhibitors of human plasma PAF acetylhydrolase (pPAFAH) | recombinant pPAFAH, FP-rhodamine probe fluorescence polarization | inhibition, % at 3.39 µM | 330,000 tested, 1.5% active | AID 463082;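 active means inhibition above the mean inhibition across the screen plus 3 SD, cut at about 25% in these data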;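 further: inhibitors block binding of the rhodamine activity-based probe so polarization drops; 0% = enzyme with DMSO and 100% = wells lacking pPAFAH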
PME-1 inh = PME-1 (human) inhibition; Q9Y570; recombinant PME-1, FP-Rh probe fluorescence polarization; inhibition, % at 5.9 µM; 320,000 tested, 0.53% active; AID 2130;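 active means inhibition above the campaign mean of all compounds plus 3 SD, cut at about 26% in these data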;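 further: competitive labeling of PME-1 active site by serine hydrolase directed probe; 0% = PME-1 with DMSO and 100% = wells lacking PME-1 enzyme; inhibitors block probe labeling so polarization falls and inhibition rises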
PAFAH1B2 inh = inhibitors of human PAFAH1B2. inhibition, % at 3.39 µM. recombinant PAFAH1B2, FP-rhodamine activity probe, fluorescence polarization. AID 492953. 340,000 tested, 1.2% active;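 active means inhibition above the mean of all tested compounds plus 3 SD, cut at about 24% in these data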;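 further: 0% = enzyme with DMSO and 100% = wells lacking PAFAH1B2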
Target sequence (P68402 whole entry, looked up): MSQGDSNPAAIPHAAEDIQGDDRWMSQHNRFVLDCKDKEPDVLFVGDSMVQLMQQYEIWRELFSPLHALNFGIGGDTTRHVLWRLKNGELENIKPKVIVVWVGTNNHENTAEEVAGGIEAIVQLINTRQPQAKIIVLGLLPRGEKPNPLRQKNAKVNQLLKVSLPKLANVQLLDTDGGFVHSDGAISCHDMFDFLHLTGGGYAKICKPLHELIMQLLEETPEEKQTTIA
PAFAH1B3 confirm = confirmation of human PAFAH1B3 inhibitors; 390 tested, 30% active; recombinant PAFAH1B3, FP-Rh activity-based probe, fluorescence polarization; inhibition, % at 3.39 µM; shares compounds with PAFAH1B3 FP inh;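 active means average inhibition over triplicate runs above the hit cutoff set in the earlier primary screen, cut at about 25% in these data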;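 further: 0% = enzyme with DMSO and 100% = wells lacking PAFAH1B3 protein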
An asterisk follows results filed as active; nt = no result shown; + = active, no number. Sampled rows, rich in hits. Any-hit rate of the full collection: about 2.9%.

SMILES | PAFAH1B3 FP inh | PAFAH2 FP inh | Fam108B counter | pPAFAH FP inh | PME-1 inh | PAFAH1B2 inh | PAFAH1B3 confirm
C/C(=N\Nc1ccc(S(=O)(=O)Nc2ccccc2)cc1[N+](=O)[O-])c1ccc(N2CCOCC2)cc1 | 10 | 1 | 4 | 11 | 6 | -1 | nt
COC(=O)CCc1c(C)c(C(=O)c2cc(F)c(F)c(F)c2F)c2ccccn12 | 29* | 12 | 0 | 7 | 5 | 5 | 7
CCNC(=O)COc1ccc(OCc2ccccc2)cc1 | 1 | 3 | -1 | 5 | 0 | 10 | nt
COc1cc(-c2nc3c4ccccc4nc(=S)n3[nH]2)cc(OC)c1OC | 30* | -2 | 4 | 6 | 26 | 5 | 25
O=C(CSc1nc2ccsc2c(=O)n1CC1CCC(C(=O)O)CC1)c1ccc(Cl)cc1 (stereo unspecified) | 27* | 6 | -1 | 3 | -1 | 16 | 4
O=S(=O)(Cc1ccccc1)C1CCCCC1O (stereo unspecified) | 5 | 9 | -3 | 5 | -4 | 8 | nt
COc1ccc(/C=C2/SC(=S)N(CCCC(=O)Nc3cccc(O)c3)C2=O)cc1 | -1 | 0 | -6 | 6 | -20 | -7 | nt
O=C(Nc1ccc(F)cc1F)Nc1csc2ccccc12 | nt | nt | 0 | 8 | 2 | nt | nt
COc1cccc(-c2cc(C(=O)N3CCN(S(=O)(=O)c4ccc(Br)cc4)CC3)[nH]n2)c1 | -3 | 2 | -4 | 7 | -3 | 0 | nt
Cc1ccc(/C=C2/C(=O)c3ccc(C(=O)O)cc3C2=O)o1 | 26* | 16 | nt | nt | nt | 14 | 17
CC1CN(CCN2CC(C)N(C=O)CC2C)C(C)CN1C=O (stereo unspecified) | 4 | 1 | nt | nt | nt | -3 | nt
Cc1cc2cc(CNC(=O)Nc3ccccc3)ccc2n1C | 30* | 4 | 0 | 11 | -1 | 5 | 8
O=C(COC(=O)Cc1cccs1)NCC(=O)Nc1ccc(F)cc1 | 42* | 1 | nt | 5 | -3 | 7 | 8
CCN(CC)c1ccc(NC2=C(Cl)C(=O)c3ccccc3C2=O)cc1 | 26* | 28 | 14 | 10 | 7 | 6 | 36*
COC(=O)[C@@H](Cc1ccccc1)NC(=O)NCCc1ccc(OC)c(OC)c1 | 13 | -1 | 0 | 5 | -1 | -2 | nt
COc1ccc(CCNC(=O)CSc2nnc(CNC(=O)c3c(F)cccc3Cl)o2)cc1OC | 5 | 6 | 2 | 0 | 5 | 2 | nt
COc1ccc2[nH]c3c4c(ccc3c2c1)C(=O)C=CC4=O | 37* | 16 | nt | nt | nt | 17 | 17
COc1cc(OC)c(NC2=CC(=O)C(=O)c3ccccc32)cc1Cl | 42* | 12 | 17 | 12 | 10 | 10 | 33*
N#CCC(=O)Nc1ccc(C(=O)OCC(=O)c2c[nH]c3ccccc23)cc1 | -20 | -11 | nt | -14 | nt | -11 | nt
CN(Cc1ccccc1)C(=O)c1ccc(NC(=O)Cc2cccc(NC(=O)C3CCCN(C(=O)C4CCCC4)C3)c2)cc1 (stereo unspecified) | 0 | -4 | nt | 1 | -1 | -1 | nt
Cc1ccc(C=C2C(=O)c3ccccc3C2=O)o1 | -2 | -1 | -12 | 9 | -11 | -6 | nt
C[C@@H]1O[C@@H](Oc2c(-c3cc(O)c(O)c(O)c3)oc3cc(O)cc(O)c3c2=O)[C@H](O)[C@H](O)[C@H]1O | 44* | -40 | -7 | -1 | -32 | 5 | 22
Cn1c(SCC(=O)NNC(=O)Cc2ccccc2)nc2ccccc2c1=O | 13 | 6 | -3 | 1 | -2 | 0 | nt
C(=C\c1nccc2c1[nH]c1ccccc12)/c1ccccc1 | 8 | -5 | -2 | -2 | -15 | 8 | nt
O=C(C1=C(c2ccccc2)C(=O)c2ccccc2C1=O)c1ccccc1 | 58* | 8 | nt | nt | nt | 11 | 26*
SMILES | PAFAH1B3 FP inh | PAFAH2 FP inh | Fam108B counter | pPAFAH FP inh | PME-1 inh | PAFAH1B2 inh | PAFAH1B3 confirm
O=C(N/N=C/c1cc(Br)ccc1OC(=O)c1ccc(Br)cc1)c1ccncc1 | 26* | -19 | -3 | 8 | 1 | 15 | 13
CSc1ccc(/C=N/Nc2cccc(C(=O)O)c2)cc1 | 33* | 20 | nt | nt | nt | 22 | 26*
O=S(=O)(NCC(Nc1ccccc1)c1ccccc1)c1ccc(Cl)cc1 (stereo unspecified) | 0 | 13 | 4 | 10 | 20 | 17 | nt
CC(=O)Nc1cccc(NC(=O)CSc2nc(=O)n(CCCN3CCOCC3)c3c2CCC3)c1 | 11 | 3 | -3 | -5 | -3 | 2 | nt
COc1cccc(NC(=O)CSc2nc3c(c(-c4ccco4)c2C#N)CCCC3)c1 | -4 | -6 | -3 | 3 | 5 | -3 | nt
O=C(NC1=C(Nc2ccc(F)cc2)C(=O)c2ccccc2C1=O)c1ccc(Cl)cc1 | 26* | 5 | 11 | 5 | 3 | 13 | 9
Cc1cc(-c2ccc([N+](=O)[O-])cc2)nc2ccccc12 | 1 | 3 | 3 | 3 | 7 | 1 | nt
O=C1c2ccccc2C(=O)c2c1ccc(O)c2O | 30* | 12 | nt | nt | nt | 6 | 20
COc1cc(/C=C(\C#N)C(=O)NCCc2ccccc2)cc(OC)c1O | 8 | 3 | -1 | 2 | 5 | 6 | nt
O=c1c(=Nc2ccccc2O)c(=O)c2ccccc12 | 50* | 7 | 1 | 1 | -1 | 10 | 12
Cc1nn(-c2ccc(F)cc2)c2nc(N)c(C#N)c(-c3ccc(O)c(O)c3)c12 | 36* | 5 | nt | nt | nt | 14 | -3
C[C@@H]1C=C(C(=O)NCc2nc3ccccc3[nH]2)O[C@H](OCCCCO)C1 | + | -3 | -1 | -2 | -5 | -6 | 8
O=C1/C(=N\S(=O)(=O)c2cccs2)C([n+]2ccccc2)=C([O-])c2ccccc21 | 49* | 17 | 9 | 1 | -2 | 16 | 35*
O=C(Nc1ncccc1O)c1cccc(S(=O)(=O)N2CCCc3ccccc32)c1 | -2 | 25 | -1 | 5 | -2 | 21 | nt
COc1ccc(C(=O)COC(=O)c2ccc(NC(C)=O)cc2)cc1[N+](=O)[O-] | 3 | 12 | -4 | 3 | -1 | 0 | nt
COc1ccc2[nH]c3c(c2c1)CC(C)NC3=O (stereo unspecified) | -8 | -3 | nt | nt | nt | 2 | nt
O=C(COC(=O)c1ccccc1C(=O)N1CCN(c2ccc(F)cc2)CC1)NCc1ccccc1 | 12 | 20 | -1 | 8 | 3 | 4 | nt
CCOc1ccccc1/C=C\c1nc(O)c([N+](=O)[O-])c(=O)[nH]1 | 28* | -5 | -1 | 8 | 0 | 5 | 19
O=[N+]([O-])c1cc(Br)c(Nc2ccccc2)c([N+](=O)[O-])c1 | 36* | 21 | 4 | 5 | 18 | 5 | 29*
Cc1cc(NS(=O)(=O)c2ccccc2)cc(Cl)c1O | -1 | -1 | 8 | 8 | -10 | 0 | nt
c1ccc(CSc2nnc(-c3ccco3)n2Cc2ccco2)cc1 | 0 | 8 | -2 | 10 | 4 | 5 | nt
Cc1ccc2c(c1)CCCN2C(=O)c1cc(C)on1 | 2 | -6 | 2 | 7 | 0 | 0 | nt
O=C(Cn1cc(SCc2ccc(F)cc2)c2ccccc21)N1CCOCC1 | 9 | 2 | 4 | 12 | 0 | 5 | nt
Cc1ccccc1-c1cc2c(nn1)-c1ccccc1C2=O | 34* | 15 | 5 | 1 | 3 | 8 | 7
O=C(O)c1cccc(NC2=C(n3nnc4ccccc43)C(=O)c3ccccc3C2=O)c1 | 29* | 3 | 2 | -1 | 1 | 5 | 17
